# In PubChem BioAssay (EPA / NIEHS):
# Inconclusive results are not listed. Active and inactive are the calls of the source. How the source made its calls: active means hit-call score of the fitted dose curve at least 0.9, where 1 is the maximum; inconclusive means response in the unintended direction; inactive means score below 0.9.
# Tests used:
# [1] = ACEA_AR_agonist_AUC_viability: ACEA Biosciences xCELLigence Real-Time Cell Analysis on Androgen Receptor Agonism for Viability (AID 2283775);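 on AC50: viability read 80 hours after compound addition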
# Method in brief: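 Viability endpoint from xCELLigence impedance in 22Rv1 prostate cells at 80 h. Eight-point series, 100 uM maximum final.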
# [2] = ACEA_AR_antagonist_AUC_viability: ACEA Biosciences xCELLigence Real-Time Cell Analysis on Androgen Receptor Antagonism for Viability (AID 2283776);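 further: 22Rv1 human prostate cancer cells growing on impedance electrode plates; area under impedance growth curve at 80 h after dosing as viability; hits lower the growth signal relative to DMSO meaning cytotoxicity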
# Method in brief: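 Impedance read-out (RT-CES): area under growth curve at 80 h post-dose, loss of signal scored vs DMSO baseline. 22Rv1 cells; 8-pt 1:4 series, top 100 uM final, ≤0.5% DMSO; biological duplicate.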
# [3] = ACEA_ER_AUC_viability: ACEA Biosciences xCELLigence Real-Time Cell Analysis on Estrogen Receptor Agonism for Viability (AID 2283782);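 further: hit means loss of impedance signal meaning reduced cell growth or viability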
# Method in brief: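 Read-out: real-time electrical impedance (RT-CES) area under curve, loss of signal taken as reduced viability, normalized to DMSO baseline. T-47D cells, charcoal-stripped serum medium, compounds up to 100 uM final, continuous exposure, 80 h.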
# [4] = STM_H9_NormalizedViability: Cytotoxicity Assessment at 120 hours in the Stemina devTOX quickPredict H9 human embryonic stem cell (hESC)-based Assay (AID 2283784)
# Method in brief: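 CellTiter-Fluor RFU, background-subtracted, expressed relative to 0.1% DMSO neutral control by plate. Pluripotent H9 cells; treatment with daily re-dosing. Plates carried 1uM methotrexate (positive) and 5 nM methotrexate (negative) references.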
# AR (gene 367) [5] = target: AR (gene 367) (UniProt P10275); assay: ACEA_AR_antagonist_80hr: ACEA Biosciences xCELLigence Real-Time Cell Analysis on Androgen Receptor Antagonism for Proliferation (AID 2283787);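 further: 22Rv1 human prostate cancer cells with growth followed by electrical impedance; hits lower the impedance growth signal relative to DMSO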
# Method in brief: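 Measures real-time proliferation of 22Rv1 prostate cancer cells by electrode impedance at 80 hours after dosing. Test articles ran at eight concentrations (1:4 steps, top 100 uM final) in biological duplicate.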
# AR (gene 367) [6] = target: AR (gene 367) (UniProt P10275); assay: ACEA_AR_agonist_80hr: ACEA Biosciences xCELLigence Real-Time Cell Analysis on Androgen Receptor Agonism for Proliferation (AID 2283783);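 further: hits increase impedance growth signal above DMSO baseline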
# Method in brief: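 Impedance (RT-CES) growth signal at 80 h post-dose; 22Rv1 cells, 8-pt 1:4 series, top 100 uM final, DMSO ≤0.5%; duplicate plates; gain-of-signal fit relative to DMSO baseline.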
# Chain of AR (gene 367) (P10275 whole entry, looked up): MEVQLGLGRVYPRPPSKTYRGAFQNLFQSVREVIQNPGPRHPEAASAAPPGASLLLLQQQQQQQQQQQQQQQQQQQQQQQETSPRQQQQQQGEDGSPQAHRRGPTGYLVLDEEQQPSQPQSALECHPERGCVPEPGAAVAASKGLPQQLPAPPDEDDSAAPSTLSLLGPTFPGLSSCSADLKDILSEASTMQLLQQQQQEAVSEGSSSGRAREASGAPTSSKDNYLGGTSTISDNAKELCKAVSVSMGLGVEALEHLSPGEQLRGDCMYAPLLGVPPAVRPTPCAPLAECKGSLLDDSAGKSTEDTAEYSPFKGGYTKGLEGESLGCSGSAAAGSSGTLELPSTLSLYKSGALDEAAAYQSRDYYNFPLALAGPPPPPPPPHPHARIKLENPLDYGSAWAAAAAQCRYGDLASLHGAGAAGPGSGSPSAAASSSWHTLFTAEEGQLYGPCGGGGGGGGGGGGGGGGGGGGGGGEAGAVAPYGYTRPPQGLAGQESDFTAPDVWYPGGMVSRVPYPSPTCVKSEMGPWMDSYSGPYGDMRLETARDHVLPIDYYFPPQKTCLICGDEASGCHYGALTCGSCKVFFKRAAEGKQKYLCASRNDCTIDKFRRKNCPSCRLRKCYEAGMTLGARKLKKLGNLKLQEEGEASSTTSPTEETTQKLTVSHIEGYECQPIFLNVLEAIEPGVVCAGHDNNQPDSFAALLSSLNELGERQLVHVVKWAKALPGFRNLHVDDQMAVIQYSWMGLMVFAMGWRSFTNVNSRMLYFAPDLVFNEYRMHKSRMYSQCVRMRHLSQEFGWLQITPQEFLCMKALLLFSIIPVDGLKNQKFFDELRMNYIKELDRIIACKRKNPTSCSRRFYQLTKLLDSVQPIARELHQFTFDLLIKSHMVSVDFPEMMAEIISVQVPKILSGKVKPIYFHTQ
smiles,measurement,setting,value
Clc1cc(Cl)c(Cl)cc1Cl,outcome,[1],inactive
same,outcome,[2],inactive
same,outcome,[3],inactive
Oc1ccc2c(c1)OC[C@@H](N1CCC(O)(c3ccc(F)cc3)CC1)[C@H]2O,outcome,[1],inactive
same,outcome,[2],inactive
same,outcome,[3],inactive
Nc1ccccc1N,outcome,[1],inactive
same,AC50,[2],24.2 µM (active)
same,outcome,[3],inactive
same,AC50,[4],2.01 µM (active)
C[C@]12C=CC(=O)C=C1CC[C@@H]1[C@@H]2C(=O)C[C@@]2(C)[C@H]1CC[C@]2(O)C(=O)CO,outcome,[2],inactive
O=c1c(O)c(-c2ccc(O)c(O)c2)oc2cc(O)cc(O)c12,AC50,[1],17.8 µM (active)
same,outcome,[4],inactive
CC(=O)OCCOCCOCCOC(C)=O,outcome,[2],inactive
CCCCCCCCCCO,outcome,[2],inactive
O=C(O)Cc1ccccc1Nc1c(Cl)cccc1Cl,AC50,[1],42.1 µM (active)
same,AC50,[2],50 µM (active)
same,AC50,AR (gene 367) [5],70.9 µM (active)
C=CCOC(=O)c1ccccc1C(=O)OCC=C,outcome,[2],inactive
same,outcome,[4],inactive
COCCOC[C@H](CC1(C(=O)NC2CCC(C(=O)O)CC2)CCCC1)C(=O)Oc1ccc2c(c1)CCC2 (stereo partly drawn),outcome,[1],inactive
same,AC50,[2],16.5 µM (active)
same,AC50,AR (gene 367) [5],18.2 µM (active)
COc1cc(C=O)ccc1O,outcome,AR (gene 367) [6],inactive
CC(CO)OC(C)CO (stereo not drawn) (tested in a mixture with another compound),outcome,[1],inactive
same,outcome,[4],inactive
COCCOCCOC,outcome,[2],inactive
same,outcome,AR (gene 367) [6],inactive
same,outcome,[4],inactive
same,outcome,AR (gene 367) [5],inactive
COc1cc(S(=O)(=O)O)c(C)cc1N=Nc1c(O)ccc2cc(S(=O)(=O)O)ccc12,outcome,[2],inactive
CC(=O)Oc1ccccc1C(=O)O,outcome,[1],inactive
same,outcome,[2],inactive
same,outcome,AR (gene 367) [5],inactive
Cc1cccc(Nc2cc(Cl)nc(SCC(=O)O)n2)c1C,outcome,[1],inactive
same,outcome,[2],inactive
same,outcome,[4],inactive
same,outcome,AR (gene 367) [5],inactive
Nc1nc(N)c2nc(CNc3ccc(C(=O)N[C@@H](CCC(=O)O)C(=O)O)cc3)cnc2n1,outcome,[1],inactive
same,AC50,[3],40.1 µM (active)
Cc1cc(NC(=O)C(=O)O)cc(C)c1Oc1ccc(O)c2c1CCC2,outcome,[2],inactive
same,outcome,AR (gene 367) [6],inactive
same,outcome,[4],inactive
same,outcome,AR (gene 367) [5],inactive
Cc1ccc(Cl)cc1,outcome,[3],inactive
Cc1ccc(N(C)C)cc1,outcome,[1],inactive
same,outcome,[2],inactive
same,outcome,AR (gene 367) [5],inactive
Cc1cccc(C)c1O,outcome,[2],inactive
same,outcome,[3],inactive
same,outcome,AR (gene 367) [6],inactive
Oc1ccc2ccccc2c1N=Nc1ccccc1,outcome,[2],inactive
same,AC50,[4],0.992 µM (active)
CCCc1cc(=O)[nH]c(=S)[nH]1,outcome,[2],inactive
same,outcome,[4],inactive
CCCCCCCCCCC,outcome,[1],inactive
same,outcome,AR (gene 367) [5],inactive
Cc1cccc([N+](=O)[O-])c1C,outcome,[1],inactive
same,outcome,[2],inactive
same,outcome,AR (gene 367) [5],inactive
CCCCCC(=O)O,outcome,[1],inactive
same,outcome,[2],inactive
same,outcome,AR (gene 367) [5],inactive
Cc1c(C(=O)O)c(O)cc2c1C(=O)c1c(O)c([C@@H]3O[C@H](CO)[C@@H](O)[C@H](O)[C@H]3O)c(O)c(O)c1C2=O,outcome,[2],inactive
same,outcome,[4],inactive
CN1CCN(Cc2cc(-c3ccc4[nH]c(=O)oc4c3)co2)[C@@H](c2ccc(F)cc2)C1,AC50,[3],50.8 µM (active)
same,outcome,[4],inactive
OC[C@@H](O)[C@@H](O)[C@H](O)[C@H](O)CO,outcome,[2],inactive
same,outcome,[4],inactive
CCCCCCOCCO,outcome,[2],inactive
Cc1ccc(C)c(C)c1,outcome,[1],inactive
same,outcome,[2],inactive
same,outcome,AR (gene 367) [5],inactive
